ADAM10 inh – ADAM10 inhibition, QFRET primary screen; 370,000 compounds, 0.62% hits; O14672; recombinant ADAM10, EDANS/DABCYL FRET peptide cleavage, 3 h; inhibition, % at 7 µM; AID 720582;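 active = inhibition above a per-campaign cutoff equal to the mean of compounds falling between control-based bounds plus 3 SD, cut at about 20% in these data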;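 also: 0% = DMSO wells while the 100% control is not disclosed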
NR3A LBD binder – modulators (binders) of human NR3A ligand-binding domain. NR3A LBD differential scanning fluorimetry, Tm shift; 0% = protein alone, 100% = glycine-bound protein. Tm shift relative to glycine control, % at 25 µM. 340,000 compounds, 2.5% hits. AID 1259313;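 active = melting temperature shift of at least 10% of the positive control shift, at one fixed dose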
ADAM17 inh – inhibits human ADAM17 | P78536 | AID 720648 | 370,000 compounds, 0.83% hits | recombinant ADAM17, EDANS/DABCYL FRET peptide cleavage | inhibition, % at 6.95 µM;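 active = inhibition above the mean of compounds lying between control limits plus 3 SD, set per campaign, cut at about 8.5% in these data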;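 also: 0% = DMSO-only wells as the low control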
proKLK7 act – activates the human kallikrein-7 zymogen. purified proKLK7, EDANS-DABCYL substrate fluorescence; 100% is mature enzyme control, 0% vehicle. activation, % at 7 µM. 370,000 compounds, 0.9% hits;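 active = activation above the mean of all tested compounds plus 3 SD, computed per campaign excluding outliers beyond control limits, cut at about 13% in these data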
FAS-TE inh – inhibitors of human fatty acid synthase thioesterase domain; inhibition, % at 15 µM; recombinant FAS-TE, OMFH fluorogenic substrate, fluorescence endpoint; 360,000 compounds, 0.67% hits; P49327;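 active = compounds whose normalised, plate-corrected inhibition of enzyme fluorescence in the single-dose primary screen is 50% or more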;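 also: 0% = DMSO with enzyme and 100% = substrate without enzyme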
Target sequence (P49327 whole entry, looked up, the tested form may be a part): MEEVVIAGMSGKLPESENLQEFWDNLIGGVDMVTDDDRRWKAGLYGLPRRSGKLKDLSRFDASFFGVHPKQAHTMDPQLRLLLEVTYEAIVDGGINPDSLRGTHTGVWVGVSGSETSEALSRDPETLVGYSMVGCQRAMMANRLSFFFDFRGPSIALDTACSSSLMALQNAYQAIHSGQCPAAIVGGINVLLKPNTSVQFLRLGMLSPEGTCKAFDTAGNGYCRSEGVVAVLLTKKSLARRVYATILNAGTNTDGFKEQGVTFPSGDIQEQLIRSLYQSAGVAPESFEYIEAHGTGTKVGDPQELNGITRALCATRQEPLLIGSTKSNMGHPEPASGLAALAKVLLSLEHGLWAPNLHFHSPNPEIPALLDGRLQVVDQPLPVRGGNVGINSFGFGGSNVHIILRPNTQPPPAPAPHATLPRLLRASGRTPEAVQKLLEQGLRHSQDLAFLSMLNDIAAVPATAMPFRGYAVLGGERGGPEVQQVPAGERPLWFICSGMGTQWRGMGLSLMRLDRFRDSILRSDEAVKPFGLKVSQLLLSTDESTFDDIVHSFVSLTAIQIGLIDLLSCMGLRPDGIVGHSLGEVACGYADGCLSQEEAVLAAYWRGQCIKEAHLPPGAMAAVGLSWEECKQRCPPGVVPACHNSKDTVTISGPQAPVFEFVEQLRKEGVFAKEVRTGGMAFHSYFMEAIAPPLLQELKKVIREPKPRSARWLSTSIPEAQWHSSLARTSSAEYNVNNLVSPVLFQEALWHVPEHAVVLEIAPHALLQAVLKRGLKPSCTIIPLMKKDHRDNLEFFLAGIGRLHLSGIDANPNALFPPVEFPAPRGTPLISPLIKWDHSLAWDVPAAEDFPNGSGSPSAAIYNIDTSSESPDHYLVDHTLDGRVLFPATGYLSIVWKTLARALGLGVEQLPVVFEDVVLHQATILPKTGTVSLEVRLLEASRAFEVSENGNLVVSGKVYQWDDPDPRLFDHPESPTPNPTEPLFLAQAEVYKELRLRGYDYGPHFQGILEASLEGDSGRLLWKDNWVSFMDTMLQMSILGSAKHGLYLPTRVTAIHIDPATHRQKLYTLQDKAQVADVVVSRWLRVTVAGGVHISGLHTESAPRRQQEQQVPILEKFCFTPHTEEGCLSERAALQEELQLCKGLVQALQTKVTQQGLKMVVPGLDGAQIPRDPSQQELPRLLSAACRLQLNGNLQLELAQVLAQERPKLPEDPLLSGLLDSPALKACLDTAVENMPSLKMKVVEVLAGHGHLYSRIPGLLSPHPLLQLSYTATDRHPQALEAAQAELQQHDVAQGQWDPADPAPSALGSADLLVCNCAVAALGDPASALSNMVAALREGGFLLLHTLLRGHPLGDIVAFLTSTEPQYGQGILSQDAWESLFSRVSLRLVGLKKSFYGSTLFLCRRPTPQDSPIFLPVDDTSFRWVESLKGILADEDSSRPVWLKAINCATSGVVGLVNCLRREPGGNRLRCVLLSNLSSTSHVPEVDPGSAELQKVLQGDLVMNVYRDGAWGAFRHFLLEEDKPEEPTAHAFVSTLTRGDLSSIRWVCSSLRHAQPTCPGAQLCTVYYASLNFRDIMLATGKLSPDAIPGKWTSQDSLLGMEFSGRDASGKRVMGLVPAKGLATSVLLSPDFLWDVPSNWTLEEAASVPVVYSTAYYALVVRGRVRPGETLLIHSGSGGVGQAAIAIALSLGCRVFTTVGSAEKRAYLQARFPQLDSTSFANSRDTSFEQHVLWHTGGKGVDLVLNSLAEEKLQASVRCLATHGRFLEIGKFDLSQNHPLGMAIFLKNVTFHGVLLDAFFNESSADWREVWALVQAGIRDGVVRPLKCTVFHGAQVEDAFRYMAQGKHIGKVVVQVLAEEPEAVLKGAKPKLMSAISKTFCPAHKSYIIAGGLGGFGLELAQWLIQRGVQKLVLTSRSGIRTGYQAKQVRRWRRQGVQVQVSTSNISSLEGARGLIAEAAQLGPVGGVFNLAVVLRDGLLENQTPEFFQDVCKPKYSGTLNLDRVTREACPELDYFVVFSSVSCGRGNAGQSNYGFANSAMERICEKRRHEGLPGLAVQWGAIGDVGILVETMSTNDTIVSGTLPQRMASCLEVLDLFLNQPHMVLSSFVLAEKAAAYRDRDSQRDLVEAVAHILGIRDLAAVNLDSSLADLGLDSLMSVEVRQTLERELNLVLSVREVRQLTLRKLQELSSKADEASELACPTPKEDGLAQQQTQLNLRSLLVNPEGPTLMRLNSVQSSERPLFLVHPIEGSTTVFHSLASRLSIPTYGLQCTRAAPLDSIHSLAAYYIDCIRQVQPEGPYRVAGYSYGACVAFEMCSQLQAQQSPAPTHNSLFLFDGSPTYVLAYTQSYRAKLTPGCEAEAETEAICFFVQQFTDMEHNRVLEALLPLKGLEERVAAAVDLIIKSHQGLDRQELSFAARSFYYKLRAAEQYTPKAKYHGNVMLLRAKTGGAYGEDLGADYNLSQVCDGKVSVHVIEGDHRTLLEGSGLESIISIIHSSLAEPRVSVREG
FAS-TE conf – FAS thioesterase (human) inhibition, confirmation; shares compounds with FAS-TE inh; recombinant FAS-TE, OMFH fluorogenic substrate, fluorescence; inhibition, % at 15 µM; 2,300 compounds, 45% hits; AID 624325;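 active = compounds inhibiting the enzyme by at least 50% at 15 µM in any one of the replicates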;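 also: 0% = enzyme with DMSO only and 100% = wells lacking enzyme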
Starred values were filed as active, the others as inactive; i = inactive; / = no result shown. Sampled rows, rich in hits. Any-hit rate of the full collection: about 4.6%.

SMILES | ADAM10 inh | NR3A LBD binder | ADAM17 inh | proKLK7 act | FAS-TE inh | FAS-TE conf
CCCCn1c(CN2CCN(c3ccccc3)CC2)nc2c1c(=O)n(C)c(=O)n2C | / | -1.4 | / | / | 50.4* | 49.6*
CN1CCN(c2ccc3c(c2)Oc2ccccc2CN(Cc2cn(Cc4ccc(F)cc4)nn2)S3(=O)=O)CC1 | -0.1 | / | 0.5 | 0.3 | / | /
CC(=O)N1[C@@H](CO)[C@@H](c2ccc(-c3cccc(F)c3)cc2)[C@@H]1CNCC1CCC1 | 8.4 | / | 2.5 | 0.3 | / | /
O=C1CCC[C@@H]2C[C@@]3(C[C@@H]4CCN1[C@H]24)Nc1cc(Cl)c(Cl)cc1NC3=NCc1ccccc1 | 3.0 | -2.1 | -2.7 | -0.2 | 52.5* | 36.2
O=[N+]([O-])c1cc([N+](=O)[O-])c(Oc2cccc3ccccc23)cc1NN1CCCCC1 | -13.5 | -0.9 | -1.7 | -1.4 | 22.1 | /
CCc1nc2c(OCc3ccc(Cl)cc3Cl)cccn2c1N(C=O)Cc1ccc(OC)cc1 | -11.0 | / | 0.6 | -0.1 | 77.7* | 61.7*
COC(=O)c1cc2c(c3c4ccccc4n(S(=O)(=O)c4ccccc4)c13)C(=O)N(C)C2 | -16.9 | / | -3.8 | 0.8 | / | /
Cc1ccc(S(=O)(=O)N2C[C@H]3[C@H]4C(=O)N(Cc5ccccc5)C(=O)[C@H]4CC(=O)[C@H]3[C@@H]2c2ccccc2Cl)cc1 | 15.5 | / | 6.3 | 0.2 | 85.3* | 22.1
CCCCN1CCCOc2cc(Br)ccc2S1(=O)=O | -0.2 | / | -0.6 | 0.6 | / | /
Cc1cc(C)cc(NC(=O)O[C@@H]2CC[C@@]34CCCN3C(=O)CCC[C@H]4C2)c1 | 7.7 | / | -2.1 | / | / | /
COC(=O)C(CCCCNC(=O)c1ccc([N+](=O)[O-])cc1)NC(=O)c1ccc([N+](=O)[O-])cc1 (stereo unspecified) | 9.6 | 3.6 | 3.3 | -0.7 | 50.1* | 52.4*
C[C@@H]1/C=C/CC(=O)N[C@H](c2ccc3ccccc3c2)[C@H](C)/C=C/CC(=O)N[C@@H]1c1ccc2ccccc2c1 | -2.3 | / | -1.3 | -0.2 | / | /
CCOC(=O)c1c(NC(=O)c2ccc(N3C(=O)[C@@H]4[C@H](C3=O)[C@H]3C=C[C@@H]4C3)cc2)sc2c1CC(C)CC2 (stereo partly specified) | -2.0 | -2.5 | -0.8 | 0.1 | 51.3* | 9.9
COC(=O)C1=C(C(=O)OC)[C@@H]2N(Cc3ccccc3)c3ccccc3[C@@]23C[C@@H](C(=O)OC)N(C(=O)c2cc(C)oc2C)C3=N1 | 7.0 | -5.1 | 2.6 | -0.6 | 59.4* | 15.1
O=C(Cn1c(=O)c2cccn2c2cccnc21)NCCCN1CCN(c2ccc(Cl)cc2)CC1 | -8.6 | / | -3.3 | / | / | /
C[C@H]1[C@@H](OC(=O)NCCc2ccccc2)CC[C@@]23CCCN2C(=O)CCC[C@@H]13 | -3.6 | / | -2.5 | / | / | /
CCOCC(=O)Nc1nc2ccc(S(C)(=O)=O)cc2s1 | 0.3 | 0.0 | -6.1 | 0.0 | -13.2 | /
CCOC(=O)[C@]12Cc3c(cc(OC)c(OC)c3OC)[C@H]1N(C1CCCCC1)C(=O)c1cc(OC)ccc12 | -8.2 | / | -2.4 | 0.7 | 50.2* | 37.9
CCCCCn1c(=NC(C)=O)c(C#N)cc2c(=O)n3ccccc3nc21 | i | 2.9 | -181.3 | 6.2 | 61.2* | 23.3
C=CCN1c2ccccc2[C@]23C[C@@H](C(=O)OC)N(C(=O)NCCC)C2=NC(C(=O)OC)=C(C(=O)OC)[C@H]13 | 7.8 | -1.8 | 3.4 | -0.4 | 78.8* | 30.8
CCOC(=O)NC[C@@]1(C(=O)OC)CC(=O)N(Cc2ccc(Cl)cc2)[C@@H]1c1ccc(OC)cc1 | 4.3 | / | 0.1 | 0.2 | / | /
CCN(C(=O)COC(=O)c1cc([N+](=O)[O-])ccc1N1CCOCC1)C1CCCCC1 | 1.1 | 0.5 | 0.0 | -0.5 | 85.5* | 91.8*
Cc1ccc(-c2nnc(COC(=O)c3cc(=O)[nH]c4ccccc34)o2)cc1 | -54.9 | -1.1 | -19.6 | -1.5 | 66.1* | 49.3*
O=C(CSc1nnc(-c2ccccn2)n1Cc1ccco1)c1ccc(-c2ccccc2)cc1 | 6.0 | 1.0 | 2.8 | 0.3 | 51.0* | 16.8
CCN(CC)C(=O)C1CCCN(c2ccc([N+](=O)[O-])cc2/C=N/NC(=O)c2ccccc2)C1 (stereo unspecified) | 8.4 | 7.2 | 0.7 | 0.8 | 85.2* | 56.4*
SMILES | ADAM10 inh | NR3A LBD binder | ADAM17 inh | proKLK7 act | FAS-TE inh | FAS-TE conf
O=C(Nc1nc2ccccc2s1)C1CC(=O)N(c2ccccc2)C1 (stereo unspecified) | 9.7 | -1.7 | 4.3 | -0.2 | 2.2 | /
COc1ccc(CN2C[C@]3(C=C(C)Cn4c(=O)n(-c5ccccc5)c(=O)n43)N=C2NC(=O)c2ccccc2)c(OC)c1 | 9.2 | / | -1.2 | 0.3 | / | /
N#Cc1c(/N=C/c2ccc(-c3ccc(C(=O)O)c(Cl)c3)o2)sc2c1CCCC2 | -79.6 | 0.5 | -19.7 | -0.5 | 50.2* | 41.5
COc1ccc(C(=O)OCC(=O)Nc2ccccc2)cc1[N+](=O)[O-] | 0.5 | -2.2 | 0.7 | -0.4 | 61.8* | 46.5*
Cc1cccn2c(=O)c3cc(S(=O)(=O)c4ccc(Br)cc4)c(=N)n(C4CCCCC4)c3nc12 | -5.7 | -14.3 | -5.6 | -0.7 | 50.7* | 6.6
C[C@@H]1CCCCO[C@H](CN(C)C(=O)Nc2cccc3ccccc23)[C@@H](C)CN([C@H](C)CO)C(=O)c2cc(NC(=O)c3ccccc3)ccc2O1 | -26.4 | / | -10.2 | -2.5 | 77.9* | -0.4
Cc1ccc(CNC2CCC23CCC(c2ccccc2)CC3)o1 (stereo unspecified) | 1.4 | / | 0.9 | / | / | /
CC1(c2nnnn2-c2ccc3ccccc3c2)CSCC(=O)N1C1CC1 (stereo unspecified) | -0.9 | / | -2.0 | -0.1 | / | /
C/C(=N\Nc1ccc(C(=O)O)cc1)c1ccc2c(c1)Nc1ccccc1S2 | -31.4 | 6.3 | -9.1 | 2.8 | 71.3* | 60.7*
CCOc1cc(/C=N\Nc2nc(Nc3ccccc3)nc(N3CCOCC3)n2)ccc1OC(=O)c1ccco1 | -3.1 | 4.9 | 2.7 | 0.4 | 72.1* | 16.6
COc1ccccc1NS(=O)(=O)c1ccc(N/N=C/c2c(C)nn(-c3ccccc3)c2N2CCCC2)c([N+](=O)[O-])c1 | -0.6 | 0.7 | -1.9 | -0.1 | 63.9* | 16.7
COc1ccccc1[C@@H]1C(c2cccc(C)c2)=NN(c2ccc(Br)cc2)[C@H]1C(=O)N1CCOC1=O | -278.2 | -0.7 | -79.0 | -7.7 | 61.5* | 17.1
O=C(N[C@H](C(=O)N1CCC[C@H]1C(=O)NCc1ccccc1)C1CCCCC1)c1ccccc1 | -3.4 | / | -3.4 | 0.3 | / | /
CCOC(=O)c1ccc(NC(=O)c2nc[nH]c2C(=O)N[C@H](C)c2ccccc2)cc1 | -2.1 | 0.1 | 0.0 | -2.2 | 15.5 | /

Compound activity: PubChem, several laboratories
